Test results reported in PubChem BioAssay (NCI).
The panel holds about 83,000 compounds, 20% with a hit somewhere; the sample as a whole holds those more often.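 Values shown are percent growth following 48 h exposure of cells in 96-well plates to a single concentration of compound; below 10 was considered active.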 A number with no mark means an inactive call. The source made the active and inactive calls.

Columns and labels:
Experiment in all cases: NCI-60 one-dose screen, 48 h (100 = growth as untreated, 0 = no growth, -100 = all killed)
Settings in all cases: 10 µM unless noted
SR leukemia = test system: SR leukemia
RPMI-8226 leukemia = test system: RPMI-8226 leukemia
OVCAR-8 ovarian = test system: OVCAR-8 ovarian
OVCAR-5 ovarian = test system: OVCAR-5 ovarian
OVCAR-4 ovarian = test system: OVCAR-4 ovarian
SK-OV-3 ovarian = test system: SK-OV-3 ovarian
IGROV1 ovarian = test system: IGROV1 ovarian
HS 578T breast = test system: HS 578T breast
NCI/ADR-RES ovarian = test system: NCI/ADR-RES ovarian
OVCAR-3 ovarian = test system: OVCAR-3 ovarian

Row | Structure (SMILES) | growth (SR leukemia) | growth (RPMI-8226 leukemia) | growth (OVCAR-8 ovarian) | growth (OVCAR-5 ovarian) | growth (OVCAR-4 ovarian) | growth (SK-OV-3 ovarian) | growth (IGROV1 ovarian) | growth (HS 578T breast) | growth (NCI/ADR-RES ovarian) | growth (OVCAR-3 ovarian)
1 | COC(=O)c1c2c(c[n+]([O-])c1C)C(=O)C=C(NCc1ccccc1)C2=O | -10.3% (active) | -22.6% (active) | -60.4% (active) | -90% (active) | -98.8% (active) | -87.6% (active) | -66.9% (active) | -15.5% (active) | -12.1% (active) | –
2 | COc1ccc(-c2cn(Cc3cc4ccccc4s3)nn2)cc1OCCN1CCCCC1 | 1.37% (active) | 28.5% | 83.2% | 80.5% | 68.2% | 93.1% | 80.8% | 51.3% | 75.4% | –
3 | CCSc1ccnc(N)n1 | 153% | 114% | 108% | 104% | 111% | 110% | 96.7% | 117% | 109% | –
4 | COC12C=C/C(=C(/C(=O)OCc3csc(SC)n3)C(=O)CCCCCCCCC3(OC)C=C/C(=C(/C(=O)OCc4cnc(SC)s4)C(=O)CCCCCCCC1)O3)O2 (stereo not given) | 1.64% (active) | 1.53% (active) | 27% | 60% | 38.8% | 87.8% | 21% | 57.2% | 81.3% | –
5 | CCCOC(=O)Nc1nc2ccc(SCC)cc2s1 | 25.9% | 85.1% | 94.7% | 102% | 94.2% | 95.8% | 89.5% | 93.4% | 50.5% | –
6 | O=C(/C=C/C12c3ccccc3C(c3ccccc31)C1C(=O)NC(=O)C12)c1ccc(I)cc1 (stereo not given) | 25.2% | 3.09% (active) | 35.6% | 73.4% | 84.8% | 83% | 55.6% | – | 50.9% | –
7 | O=[N+]([O-])c1c(O)c(Cl)cc(Cl)c1Cl | 87.9% | 97.9% | 101% | 91.6% | 109% | 99.2% | 111% | 117% | 95.6% | –
8 | Cc1nn(C)c2ncnc(N/N=C/c3cccc(O)c3O)c12 | 7.79% (active) | -8.14% (active) | 18.2% | 41.8% | 22% | 9.76% (active) | 15.4% | – | 11.9% | 25.5%
9 | O=c1ccc2ccc(OCCN3CCCCC3)cc2o1 | -35.7% (active) | -23.8% (active) | 95.2% | 102% | 113% | 82.7% | 110% | 96.5% | 99.9% | –
10 | O=S(=O)(Nc1cc(Sc2nc3ccccc3s2)c(O)c2ccccc12)c1ccc2ccccc2c1 | 100% | 88.5% | 75.3% | 111% | 77.8% | 101% | 101% | 101% | 86.1% | –
11 | Clc1ccc(Nc2ncc(Cc3cccc(Cl)c3Cl)s2)cc1 | 102% | 89.4% | 98% | 85.8% | 94.8% | 102% | 93.3% | – | 93.3% | 100%
12 | Cc1cccc(NC(=O)N/C(N)=N/c2nc3ccccc3s2)c1 | 27.1% | 26.4% | 35.5% | 56.4% | 56.9% | 35.2% | 36.9% | 23.8% | 15% | –
13 | Cc1ccc2c(c1)nc(C)n2-c1ncnc2c1CC(C)c1cc(O)ccc1N2C (stereo not given) | 6.97% (active) | 30.3% | 40.6% | 89% | 67.5% | 14.1% | 51.4% | 34.7% | 25.9% | –
14 | O=S(O)c1cc(Cl)cc(Cl)c1OCc1ccccc1 | 92.6% | 93.1% | 97.6% | 99% | 113% | 102% | 109% | 95.4% | 103% | –
15 | CCN(CC)CCCNc1cc(OC)c(OC)c2cccnc12 | 41.5% | 74.4% | 65.1% | 112% | -10.1% (active) | 56.3% | 35.4% | 74.3% | 76.6% | –
16 | C=C[C@@]1(C)CC(=O)[C@@H](C(C)(C)c2cn(C)c3ccc(Br)cc23)C[C@@H]1O[Si](C)(C)C(C)(C)C | 103% | 87.5% | 101% | 106% | 94.2% | 115% | 112% | 112% | 101% | –
17 | CCN1C(=O)N(CC)C2C1NN=c1s/c(=C\c3ccc(OC)cc3)c(=O)n12 (stereo not given) | 12.1% | 20.6% | -2.81% (active) | 29.4% | 46.3% | 40.5% | 19.6% | 21.6% | 0.931% (active) | –
18 | CN1CCN(Cc2ccc(NC(=O)c3cncc(C#Cc4cnc(N)cc4C#N)c3)cc2C(F)(F)F)CC1 | 1.8% (active) | 12.7% | 22.6% | 15.8% | 23.2% | -14.6% (active) | 1.46% (active) | -8.07% (active) | 66.3% | –
19 | COc1cc(Cc2cc(OC)c(O)c(OC)c2)cc(OC)c1O | 28% | 92.7% | 100% | 112% | 107% | 98.3% | 91.6% | – | 52.8% | –
20 | COC(=O)/C(CCC=C(C)C)=C1\[C@@H](OC(C)=O)C[C@@]2(C)[C@H]1C/C(=N/O)[C@H]1[C@@]3(C)CC/C(=N\O)[C@@H](C)[C@@H]3CC[C@@]12C | 66.2% | 46.3% | 90.4% | 135% | 97.3% | 107% | 100% | 94.3% | 102% | –
21 | O=C(Nc1ccc(Oc2cccc(Cl)c2)c(Cl)c1)c1cccnn1 | 87% | 71.1% | 91.7% | 91.1% | 68.6% | 102% | – | 106% | 85% | 85.6%
22 | Cc1ccc(-c2nc(SCC(=O)N3CCN(c4cc5c(cc4F)c(=O)c(C(=O)O)cn5C4CC4)CC3)nc(Cl)c2C#N)cc1 | 103% | 104% | 106% | 96.4% | 108% | 89.2% | – | 104% | 102% | 109%
23 | CCNC(=O)N1CCc2c(Br)c3c(c(OC)c2C1Cc1ccc(OC)cc1)OCO3 (stereo not given) | 33.1% | 44.3% | 49.8% | 74.4% | 54.3% | 27.6% | – | 16.9% | 4.18% (active) | 7.18% (active)
24 | O=C(Cn1nc(-c2cccc3ccccc23)ccc1=O)NCc1cccc(Cl)c1 | 22.2% [50 µM] | 23.7% [50 µM] | 39.5% [50 µM] | 67.8% [50 µM] | 41.4% [50 µM] | 61.5% [50 µM] | – | 61.6% [50 µM] | 27.1% [50 µM] | 38.6% [50 µM]
25 | CCN(CC)CCOc1ccc(/C(=C(\C)Cc2ccc(OC)cc2)c2ccc(OC(=O)NCc3ccccc3)cc2)cc1 | -53% (active) | 3.04% (active) | 68.7% | 81.9% | 58% | 91.2% | – | 63.2% | 78.7% | 76.1%
26 | Cc1ccc(NC(=O)c2cc3ccccc3cc2O)c(C)c1 | 76.8% | 29.4% | 109% | 96.9% | 74.4% | 99.4% | – | – | 82.8% | 66.4%
27 | COc1ccc(C(=O)/C=C/c2ccccc2)cc1S(N)(=O)=O | 13.4% | 64.9% | 46.2% | 101% | 86.1% | 116% | – | 74.4% | 79.3% | 52.4%
